{"source": "paper PMC7819943", "about": "“Rice protein-binding microarrays: a tool to detect cis-acting elements near promoter regions in rice”", "note": "Whole data set: some 35,000 sequences, median “fluorescence intensity (a.u.)” near 10,000, cut for the highest 2% near 52,000. This excerpt belongs to a sample that is enriched for the highest values."}
{"target": "T1, OsWOX13 (Oryza sativa, UniProt Q5QMM3 1-267)", "T1 sequence": "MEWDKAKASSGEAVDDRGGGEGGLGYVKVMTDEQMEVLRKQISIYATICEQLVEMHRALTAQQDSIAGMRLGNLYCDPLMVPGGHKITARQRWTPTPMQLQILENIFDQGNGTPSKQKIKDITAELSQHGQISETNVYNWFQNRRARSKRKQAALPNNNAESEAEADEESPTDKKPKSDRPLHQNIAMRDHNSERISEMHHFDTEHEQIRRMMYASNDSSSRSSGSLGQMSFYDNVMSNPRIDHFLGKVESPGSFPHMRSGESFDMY", "assay": "protein-binding microarray (RPBM); PBS, 2% BSA, 51.3 ng/ul salmon testes DNA, 50 uM zinc acetate, 200 nM TF, 25 C, 1 h; high values mean tight binding", "conditions": "protein: recombinant; tags: N-terminal polyhistidine and DsRed monomer fusion (pET32a); label: CyDye5-dUTP incorporated in the synthesized complementary strand; 3' TTTTT single-stranded linker to array surface; dsDNA, one strand shown", "in_short": "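In PBS with 2% BSA, salmon testes DNA and 50 µM zinc acetate, 200 nM protein was incubated on a custom Agilent array at 25 °C for 1 h and then washed off. The array had been made double-stranded by primer extension with Cy5-dUTP and blocked with 2% BSA. The proteins were transcription factors fused N-terminally to polyhistidine and DsRed, expressed in E. coli BL21-CodonPlus and purified on Ni–NTA. The binding signal is per-feature fluorescence intensity (arbitrary units) from an Axon 4000B scanner.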"}
{"sequence": "CTAAATTGATTATACATGATTTAGAGTTAGTAGTTAGCTACGGAGTCACCTAGTGCAG", "binding signal": "59600 fluorescence intensity (a.u.)"}
{"sequence": "AAATTACTAATTTACCTATAATTAGTTGGACTCTAGCTCTCGGAGTCACCTAGTGCAG", "binding signal": "37600 fluorescence intensity (a.u.)"}
{"sequence": "TTCATTAATCTCCCGGTGATGGATGAACGGGGAAAAGGGCCGGAGTCACCTAGTGCAG", "binding signal": "4280 fluorescence intensity (a.u.)"}
{"sequence": "TAATCTGTGATGATGGATTCTCGTTAAGCATATGTTCTTTCGGAGTCACCTAGTGCAG", "binding signal": "5830 fluorescence intensity (a.u.)"}
{"sequence": "CCATGATTTGACAATGTGATGCTACAGTAAACATTTGCTACGGAGTCACCTAGTGCAG", "binding signal": "42800 fluorescence intensity (a.u.)"}
{"sequence": "CACCCAATCACAATCCAACCCACGCCATTGCAACCAAATTCGGAGTCACCTAGTGCAG", "binding signal": "4130 fluorescence intensity (a.u.)"}
{"sequence": "CTTAAAACAAATGATTGTTTACGTTCCGTCAATCATGCCCCGGAGTCACCTAGTGCAG", "binding signal": "21200 fluorescence intensity (a.u.)"}
{"sequence": "CCGCAATTATTGGCCCTTAATTGTGAGGTTAATCCGTGGCCGGAGTCACCTAGTGCAG", "binding signal": "60900 fluorescence intensity (a.u.)"}
{"sequence": "GGTAGTACTTAATTAATCACGCGCTAATAGACCGCTCTGTCGGAGTCACCTAGTGCAG", "binding signal": "22600 fluorescence intensity (a.u.)"}
{"sequence": "ACATGACTAATCTTATTGACTTAAGAGCTGATTAGGATACCGGAGTCACCTAGTGCAG", "binding signal": "20200 fluorescence intensity (a.u.)"}
{"sequence": "ACATATAATTGCCACGTCAGCGCCACATCAATGCCACGTGCGGAGTCACCTAGTGCAG", "binding signal": "23200 fluorescence intensity (a.u.)"}
{"sequence": "TTGACCAATCAATTACTCACTGGTACGGAAAACACTATAGCGGAGTCACCTAGTGCAG", "binding signal": "23300 fluorescence intensity (a.u.)"}
{"sequence": "GTTACTGTGATTTGTTTCACGAAGCCCCATGTTTTGAGCCCGGAGTCACCTAGTGCAG", "binding signal": "11700 fluorescence intensity (a.u.)"}
{"sequence": "ATAATTTGATCAAATTACATGTGATTTTGTGAAATTTACACGGAGTCACCTAGTGCAG", "binding signal": "39700 fluorescence intensity (a.u.)"}
{"sequence": "AAGATAAAATGTATGATTGTATGCCTAATTTGAATAGTGGCGGAGTCACCTAGTGCAG", "binding signal": "15900 fluorescence intensity (a.u.)"}
{"sequence": "GTTGATGGGCAGCTTAATTACGGCCCGCCTGTTTAGCCAACGGAGTCACCTAGTGCAG", "binding signal": "17500 fluorescence intensity (a.u.)"}
{"sequence": "ACATTTGTGATTTTCCTAGGTAATGGTGAGATTTTATAGGCGGAGTCACCTAGTGCAG", "binding signal": "3220 fluorescence intensity (a.u.)"}
{"sequence": "GAGACCATATCATTGATAGATACATGCATGCATCCTACTACGGAGTCACCTAGTGCAG", "binding signal": "7660 fluorescence intensity (a.u.)"}
{"sequence": "TTGCAAATAATTTGGAAAGGTAATATGAGCTACAGCTGTGCGGAGTCACCTAGTGCAG", "binding signal": "7080 fluorescence intensity (a.u.)"}
{"sequence": "TTGATTTGGTTGATTGCCTCCTTCGTTCGTCCACGCTCAACGGAGTCACCTAGTGCAG", "binding signal": "57100 fluorescence intensity (a.u.)"}
{"sequence": "GTCAAATTTATGGCATTGATAGAGTTTTAGTAGGGGTGTTCGGAGTCACCTAGTGCAG", "binding signal": "21000 fluorescence intensity (a.u.)"}
{"sequence": "TCGAAAGTAATTAGTACTAGATTGATTGTCAGTTCAGTCTCGGAGTCACCTAGTGCAG", "binding signal": "53100 fluorescence intensity (a.u.)"}
{"sequence": "CCTAATTACTCCATGATTTGATAATATGACGCTACAGTAACGGAGTCACCTAGTGCAG", "binding signal": "25000 fluorescence intensity (a.u.)"}
{"sequence": "GTAATTAGCTAATCAATCTTTTCGGCTGTGCTTAATTAACCGGAGTCACCTAGTGCAG", "binding signal": "33500 fluorescence intensity (a.u.)"}
{"sequence": "GTTTTAATTGTTTTACTGATTTGCAAATGAGTCTGGGATGCGGAGTCACCTAGTGCAG", "binding signal": "63500 fluorescence intensity (a.u.)"}
{"sequence": "CGCCCACTGAATTAATCAATCAGTAAAGCTGCCACCGTGCCGGAGTCACCTAGTGCAG", "binding signal": "39100 fluorescence intensity (a.u.)"}
{"sequence": "ATGGTTGATTGATTGCATATATTTGAACAAATGATCTTTGCGGAGTCACCTAGTGCAG", "binding signal": "65500 fluorescence intensity (a.u.)"}
{"sequence": "TCGAATTTGATCAGTAGCTTAATTATACTTTAGTACTACCCGGAGTCACCTAGTGCAG", "binding signal": "10600 fluorescence intensity (a.u.)"}
{"sequence": "CTTTATAAATTGTGTCATCTACTCATGTGTGGTAGGTCAACGGAGTCACCTAGTGCAG", "binding signal": "5450 fluorescence intensity (a.u.)"}
{"sequence": "CTCTGATAGATTGCGACCTTCTTGTTGTTTAACAACGTTACGGAGTCACCTAGTGCAG", "binding signal": "54000 fluorescence intensity (a.u.)"}
{"sequence": "ACTTGTGTGATGTTTGGATTGATGCCAAAACTTGCCAAATCGGAGTCACCTAGTGCAG", "binding signal": "3930 fluorescence intensity (a.u.)"}
{"sequence": "AGCTCTGATTGAATTAGCTAATTATGGTTGCACGTCTAAGCGGAGTCACCTAGTGCAG", "binding signal": "59600 fluorescence intensity (a.u.)"}
{"sequence": "CTCCACTAATTACTCCACCCAACCATTGGATTCAATGGGCCGGAGTCACCTAGTGCAG", "binding signal": "21700 fluorescence intensity (a.u.)"}
{"sequence": "CCAAATGATATAATCATGGCACATGGAGTACTGCTTAAGACGGAGTCACCTAGTGCAG", "binding signal": "9170 fluorescence intensity (a.u.)"}
{"sequence": "TCCTGATTTCGCCGCCACTTGTAGCATCTGCCCGTGGGGTCGGAGTCACCTAGTGCAG", "binding signal": "5510 fluorescence intensity (a.u.)"}
{"sequence": "AAATTAAATTGCCCGGATCAATGGCTACAAATACCCCATGCGGAGTCACCTAGTGCAG", "binding signal": "15200 fluorescence intensity (a.u.)"}
{"sequence": "CCCGTACGTGTTACCTAATCATGATGGGATGCCATAATACCGGAGTCACCTAGTGCAG", "binding signal": "3570 fluorescence intensity (a.u.)"}
{"sequence": "ACAAACACGTAATAACATTAATTTCAATCTACACATCATACGGAGTCACCTAGTGCAG", "binding signal": "9270 fluorescence intensity (a.u.)"}
{"sequence": "AACTTGCATACCAGTGGAATTCTTCAGGCTGGTCATGGAGCGGAGTCACCTAGTGCAG", "binding signal": "65500 fluorescence intensity (a.u.)"}
{"sequence": "TTTTGCTTGATTGGTGGTCTGATGTATTTGATGAGTGCGACGGAGTCACCTAGTGCAG", "binding signal": "31300 fluorescence intensity (a.u.)"}
{"sequence": "TTATAATTAGTATTTTCATTGTTGTTAGATGATAAAACATCGGAGTCACCTAGTGCAG", "binding signal": "17500 fluorescence intensity (a.u.)"}
{"sequence": "TTATTTGTTTTGTTTGTGATTTGCTTTATTATCAAAAGTACGGAGTCACCTAGTGCAG", "binding signal": "4600 fluorescence intensity (a.u.)"}
